Screening data (PubChem BioAssay)
This is a sample that favours compounds with a hit; in the whole collection about 19% have one here.
TGFb inhibitor: inhibitors of TGF-b signaling | Potency, µM (series often up to 46.1 µM), hits mostly inhibitors | AID 588855 | 410,000 compounds, 1.2% hits | HepG2 CAGA-GFP TGF-b/SMAD3 reporter, GFP fluorescence, 18 h; TGF-beta stimulated, 500 pg/mL final; also: nearly all actives have a fitted effect of over 65% in size
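Smad-responsive CAGA-GFP expression was quantified in HEPG2 cells exposed to compounds and 500 pg/mL final TGF-beta for 18 h at 37 degrees C; unstimulated wells defined full inhibition.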
TDP1 cell CPT: DT40-hTDP1 cell growth loss with CPT; chicken DT40 Tdp1-/-;hTDP1 cells + 20 nM CPT, ATP luminescence, 48 h; Potency, µM (titrated, usually from 46.2 µM), usual class: inhibitors; 420,000 compounds, 12% hits; AID 686979; also: nearly all actives have a fitted effect of over 55% in size
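Cell growth measured by CellTiter-Glo luminescence after a minimum 48 h, 37 C compound exposure with 20 nM CPT in Tdp1-knockout DT40 cells stably expressing hTDP1, seeded 400/well; qHTS titration format.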
HepG2 viability: HepG2 cytotoxicity, counter-screen for TGF-b inhibitors. HepG2 CAGA-GFP viability, ATP luminescence, 18 h. Potency, µM (top dose mostly 46.1 µM), actives largely listed as cytotoxic. 410,000 compounds, 0.76% hits. AID 588856
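HepG2 CAGA-GFP cells (1000/well, DMEM with 1% FBS) received compound, then TGF-beta at 500 pg/mL final, and were incubated 18 hours at 37 degrees C. Viability was read by CellTiter-Glo luminescence. Media-only wells were set as complete cell-killing and DMSO as no toxicity.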
IL1B secr inh: blocks inflammasome-driven IL-1 beta release; THP-1 LPS/ATP IL-1B secretion, AlphaLISA, 16 h; stronger effect = lower value; 360,000 compounds, 4.7% hits; activity change, % at 57.5 µM; in the data active = activity change below about -50%; inconclusive = mostly about -30% to -49%
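THP-1 cells pretreated 1 hr with compounds (up to 57.5 uM final), then stimulated with LPS (250 ng/mL final) plus ATP (1.25 mM final); secreted IL-1B measured by AlphaLISA after 16 hr, decreased signal indicating inhibition.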
TDP1 block: blocks human tyrosyl-DNA phosphodiesterase 1; recombinant TDP1, AlphaScreen DNA substrate cleavage; Potency, µM (series often up to 130 µM), hits mostly inhibitors; 350,000 compounds, 0.28% hits; AID 485290; also: nearly all actives have a fitted effect of over 40% in size
Target sequence (Q9NUW8 whole entry, looked up): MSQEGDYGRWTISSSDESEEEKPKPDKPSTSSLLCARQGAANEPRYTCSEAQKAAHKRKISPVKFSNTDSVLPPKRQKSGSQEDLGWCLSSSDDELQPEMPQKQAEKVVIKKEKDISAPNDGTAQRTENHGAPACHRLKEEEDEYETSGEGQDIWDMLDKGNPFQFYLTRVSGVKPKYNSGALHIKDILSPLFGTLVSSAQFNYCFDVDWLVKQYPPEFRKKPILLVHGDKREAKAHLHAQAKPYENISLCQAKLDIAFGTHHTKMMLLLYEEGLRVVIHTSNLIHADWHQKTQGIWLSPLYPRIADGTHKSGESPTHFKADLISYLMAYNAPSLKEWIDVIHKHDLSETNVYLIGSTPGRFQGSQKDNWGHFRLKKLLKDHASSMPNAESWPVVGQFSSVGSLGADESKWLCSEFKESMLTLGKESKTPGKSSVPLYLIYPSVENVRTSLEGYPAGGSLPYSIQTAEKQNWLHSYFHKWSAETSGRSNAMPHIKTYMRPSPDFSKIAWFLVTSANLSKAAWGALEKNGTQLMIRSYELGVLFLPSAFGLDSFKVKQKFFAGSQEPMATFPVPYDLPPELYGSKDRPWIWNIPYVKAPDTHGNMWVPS
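Enzyme-compound mixtures sat 15 min at room temperature, followed by a 5 min reaction with 15 nM final substrate and 10 min with AlphaScreen beads. Recombinant human Tdp1 was used at 1 nM final.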
DT40 TDP1 no CPT: qHTS for Inhibitors of human tyrosyl-DNA phosphodiesterase 1 (TDP1): qHTS in cells in absence of CPT | DT40 Tdp1-/- hTDP1 cells, no CPT, ATP luminescence, 48 h | Potency, µM (titrated, usually from 46.2 µM), most hits filed as inhibitors | 420,000 compounds, 15% hits | AID 686978, 2013; also: nearly all actives have a fitted effect of over 55% in size
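Seeded 400 DT40-hTDP1 cells/well (vehicle DMSO, no 20 nM CPT); pinned compounds; ≥48 hr at 37 °C; CellTiter-Glo luminescence as viability measure.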
Of the large screens only hits and unclear results are named; the others gave an inactive call. Unless noted, calls follow the shape of the dose curve; as a rule, active = well fitted curve in the direction sought with a large enough effect; inconclusive = small, poorly fitted or top-dose-only effect, or another doubt; inactive = no such curve, though single readings can be large; an effect the other way counts as inactive or inconclusive.

Oc1ccccc1/C=N/NC(=S)NC1CC2CC1C1C=CCC21 (centres undefined)	TGFb inhibitor inconclusive, TDP1 cell CPT 3.66µM, HepG2 viability 17.8µM, IL1B secr inh inconclusive, DT40 TDP1 no CPT 4.11µM
O=c1[nH]cc(C#Cc2ccccc2)c2ncncc12	none (no result: TGFb inhibitor, HepG2 viability, IL1B secr inh)
CN(C)C(=O)CCC(=O)N1CCCC(C(=O)c2ccc(C(F)(F)F)cc2)C1 (centres undefined)	TDP1 cell CPT inconclusive, DT40 TDP1 no CPT 25.9µM
CCC(C(=O)Nc1cc(C)ccc1OC)n1nnc(C(=O)OC)c1C(=O)OC (centres undefined)	none (no result: IL1B secr inh)
O=C(NCc1nc2ccccc2[nH]1)C1=C[C@H](c2ccc(Br)cc2)C[C@H](OCc2ccc(CO)cc2)O1	TDP1 cell CPT inconclusive, DT40 TDP1 no CPT inconclusive
COc1ccccc1OCCn1c(NC(=O)c2ccc(Cl)cc2)nc2ccccc21	none (no result: IL1B secr inh)
O=C(CSc1nc2ccccc2nc1Cc1ccc(Cl)cc1)N1CCCc2ccccc21	none (no result: IL1B secr inh)
Cc1c(NC(=O)Nc2ccccc2C(F)(F)F)sc2nc3n(c(=O)c12)CCC(C)CC3 (centres undefined)	TDP1 cell CPT 20.6µM, DT40 TDP1 no CPT 13µM (no result: IL1B secr inh)
O=C(O)CNc1nc(-c2ccccc2)c2cc([N+](=O)[O-])ccc2n1	TDP1 cell CPT inconclusive, DT40 TDP1 no CPT inconclusive
CCOc1ccc(CN2CCc3nc(N4CCN(c5ncccn5)CC4)ncc3C2)cc1OC	TGFb inhibitor inconclusive, TDP1 cell CPT 21µM, DT40 TDP1 no CPT inconclusive (no result: IL1B secr inh)
O=C1/C(=C\c2cccnc2)Sc2ccccc21	TDP1 cell CPT inconclusive, DT40 TDP1 no CPT 21µM
CCC(C)c1ccc(NC(=S)NCc2cccnc2)cc1 (centres undefined)	TDP1 cell CPT inconclusive, DT40 TDP1 no CPT 7.31µM
Cc1ccc(C)c(SCC(=O)OC/C(O)=C(\C#N)c2nc3ccccc3[nH]2)c1	TDP1 cell CPT inconclusive, IL1B secr inh -97, DT40 TDP1 no CPT inconclusive
COC(=O)C1CCCN1S(=O)(=O)c1ccc2ccccc2c1 (centres undefined)	TDP1 cell CPT inconclusive, DT40 TDP1 no CPT 21µM
Cc1nc2ccn(Cc3ccco3)c(=O)c2cc1C(=O)Nc1ccc(F)cc1	TGFb inhibitor inconclusive, TDP1 cell CPT inconclusive, DT40 TDP1 no CPT inconclusive (no result: IL1B secr inh)
N#C/C(=C/c1ccc(O)cc1)C(=O)NCc1ccc(Cl)cc1	IL1B secr inh -65.3 (no result: TDP1 block)
Cc1ccc(Cn2c(=O)c3ccccc3n3c(CCC(=O)O)nnc23)cc1	none (no result: TDP1 block)
CCOC(=O)N1CCN(C(=O)c2nn(C)c3c2CSc2ccccc2-3)CC1	TDP1 cell CPT inconclusive, DT40 TDP1 no CPT 16µM (no result: TDP1 block)
COc1ccc(OC)c(NC(=O)c2cc3n(n2)C(C(F)(F)F)CC(c2ccc4c(c2)OCO4)N3)c1 (centres undefined)	TDP1 cell CPT inconclusive, IL1B secr inh -61, DT40 TDP1 no CPT inconclusive
CC(C)(C)CC(=O)Nc1cc2c3c(c1)CC(=O)N3CCC2	none
CCc1ccc(C(=O)Nc2ccc3nc(C)ccc3c2)cc1	TDP1 cell CPT inconclusive, IL1B secr inh inconclusive, DT40 TDP1 no CPT inconclusive (no result: TDP1 block)
Cc1ccn2c(NC(=O)c3cccs3)c(-c3ccccc3)nc2c1	DT40 TDP1 no CPT inconclusive
Cc1ccc(NC(=S)NCc2ccc3[nH]c4c(c3c2)CCCC4)cc1	TGFb inhibitor inconclusive, TDP1 cell CPT inconclusive, IL1B secr inh inconclusive, DT40 TDP1 no CPT 13µM (no result: TDP1 block)
CC(C)(CNC(=O)C1c2ccccc2-c2ccccc21)N1CCOCC1	IL1B secr inh -68
CCC1=C2CC[C@H]3C(=O)N(CC)C(=O)[C@H]3[C@H]2[C@@]2(C)C(=NCCc3c[nH]c4ccccc34)OC(=O)N2C1=O	none (no result: TGFb inhibitor, TDP1 cell CPT, HepG2 viability, IL1B secr inh, DT40 TDP1 no CPT)
CCc1nnc2c(Nc3cccc(F)c3)nc3ccc(C(=O)c4ccccc4)cc3n12	TDP1 cell CPT 6.51µM, DT40 TDP1 no CPT 2.91µM (no result: IL1B secr inh)
